# Screens as filed in PubChem BioAssay.
# Only a selection was taken, and hits are over-represented in it overall.
# Dicer processing = inhibitors of human Dicer processing of pre-microRNA | Q9UPY3 | cat-ELCCA pre-miR-21 Dicer processing, chemiluminescence; stronger effect = higher value | z-score at 25 µM | 6% of 47,000 active; in the data active = z-score above about 3, passing the limit was not always enough;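 also: plate controls were vehicle for no effect and no enzyme for full effect; higher signal means more uncleaved substrate so more Dicer inhibition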
# Starred values were filed as active, the others as inactive.
SMILES,Dicer processing
CCOCCOC(=O)C1=C(C)NC2=C(C(=O)CC(c3cccs3)C2)C1c1ccc(C)s1 (centres undefined),-3.5
Oc1c(C(Nc2ccccc2Cl)c2cccnc2)ccc2cccnc12 (centres undefined),6.2*
C=CCNC(=O)c1ccccc1NC(=O)CN1C(=O)c2cccc3cccc1c23,0.78
Cc1ccc(C2C3=C(CC(c4ccccc4)CC3=O)Nc3nc(C(F)(F)F)nn32)cc1 (centres undefined),3*
CC(NS(=O)(=O)c1ccc(N)cc1)C(=O)O (centres undefined),-0.74
O=C(CSc1nc2ccccc2nc1N1CCOCC1)N1CCOCC1,4.9*
Cc1nnc2c(N3CCOCC3)nc3ccccc3n12,-0.14
CN(C)Cc1ccc(O)c(CN(C)C)n1,-1.7
CC1=C(C)CC2C(=O)N(c3ccc(Oc4ccc(Cl)cc4)cc3)C(=O)C2C1 (centres undefined),3.3*
Cc1ccc2c(=O)c(C(=O)c3ccccc3C)coc2c1,2
S=C(N/N=C/c1cccnc1)NC1CC2CC1C1C=CCC21 (centres undefined),0.65
C=CCN1C(=O)NC2C1N(S(C)(=O)=O)CCN2S(C)(=O)=O (centres undefined),5.8*
CN(C)C(=O)c1ccc2ncsc2c1,0.5
CCOC(=O)c1c(NS(C)(=O)=O)sc(C)c1C,-0.77
CCOc1cc(C2c3c(oc4ccc(C)cc4c3=O)C(=O)N2Cc2ccccc2)ccc1O (centres undefined),-0.16
O=C1c2cccc(Oc3ccccc3)c2C(=O)c2c(Oc3ccccc3)cccc21,-0.06
COc1cccc(OC)c1CN(C)C(=O)c1cnc(OCc2ccccc2)cc1C(F)(F)F,-1.3
O=C(c1ccncc1)N1CCN(Cc2ccco2)CC1,1.2
CCOC(=O)c1oc2ccc(Br)cc2c1NC(C)=O,0.85
Cc1ccc(Nc2nc(C)cc(C)c2C#N)cc1,2.9
CC1(C)SC(c2ccc(F)cc2)N[C@H]1C(=O)O (some centres undefined),-1.1
CC(C)=CCC(C#N)(CC=C(C)C)C(=O)O,-1.3
COc1cc(O)ccc1C1Nc2c(C)cccc2-c2cc(C)nn21 (centres undefined),3.8*
Cc1ccc(-c2nnc(Nc3ccc(O)cc3)c3ccccc23)cc1S(=O)(=O)N(C)C,2.4
COC(=O)c1sccc1Oc1ccc(C(F)(F)F)cc1NC(=O)c1cnn(-c2ccccc2)c1C(F)(F)F,-1.1
SMILES,Dicer processing
N[C@@H](CCCC(=O)O)C(=O)O,0.32
S=C(Nc1ccccc1)N1c2ccccc2Sc2ccccc21,0.44
CC(C)(C)c1nc(Sc2ccc(C(F)(F)F)cn2)n[nH]1,-0.56
CCOC(=O)c1cc(C)ccc1NC(=S)Nc1ccc(Cl)cc1C,-1.4
O=c1c(N2CCOCC2)nnc2sc3ccccc3n12,4.3*
Cc1[nH]c2ccccc2c1C1(O)C(=O)N(CCOc2ccccc2)c2ccccc21 (centres undefined),-1.5
Cc1c(Sc2ccc(Cl)cc2)cnn1C(=O)c1ccccc1,-0.85
Cc1cc(C)c(C#N)c(N2CCN(c3ccccc3)CC2)n1,3.2*
O=C(Oc1cccc(Br)c1)c1ccco1,2.9
O=C(Nc1ccc(Cl)c(-c2nc3ncccc3o2)c1)c1cc2ccccc2o1,2.3
CCOC(=O)NC(=O)/C(C#N)=C/c1ccc(N(C)C)cc1,3.4*
O=c1[nH][nH]c(=S)n1-c1cccc(Cl)c1,0.06
COc1c(Br)cc(-c2nnn(Cc3ccc(C)cc3)n2)cc1Br,-0.79
COc1ccc2nc(N)sc2c1,0.42
Cc1ccc(S(=O)(=O)N2CCCOC2)cc1,3.8*
O=c1c(Oc2ccccc2Cl)c(C(F)(F)F)oc2cc(O)ccc12,3.3*
CN1c2ccsc2C(=O)/C(=C\Nc2ccccc2Cl)S1(=O)=O,-0.04
CCOC(=O)c1nnn(-c2nonc2N)c1-c1ccccc1Cl,1.3
Cc1nc2c(cnn2-c2ccccc2)c(=O)n1/N=C/c1ccc2c(c1)OCO2,2.1
CSC(=NCc1c(N(C)C)cccc1N(C)C)NS(=O)(=O)c1ccccc1,1.3
Cc1ccc(-c2nc(C#N)c(NCCCN3CCOCC3)o2)cc1,-0.16
CS(=O)(=O)c1sc(Br)c2c1C(=O)CCC2,4.4*
CCN(CC)c1ncnc2c1[nH]c1ccccc12,1.9
Cc1cc(C)n(C2=NCCN2)n1,0.19
O=C1CC(C(=O)Nc2ccc(Br)cc2)n2c(nc3ccccc32)N1 (centres undefined),5.1*
SMILES,Dicer processing
Cc1csc2c(=O)n(CCN3CCSCC3)c(=O)[nH]c12,5.9*
Cc1ccc(S(=O)(=O)NC(=O)NCCCNC(=O)OC(C)(C)C)cc1,-0.84
CCCN1C(=O)C(O)(CC(=O)c2ccc3c(c2)OCO3)c2cc(Br)ccc21 (centres undefined),2.8
Cc1ccccc1NC(=O)N(Cc1cccs1)C(=O)CC#N,3.7*
CC1=CC(C)(C)N2C(=O)C(=O)c3cc(OC(=O)c4ccccc4Br)cc1c32,1.7
COc1ccc2[nH]c(C(=O)Nc3ccc(Br)c(C)n3)cc2c1,-1.7
O/C(=C\c1nc2ccccc2[nH]1)c1cc(Cl)c(O)cc1O,2.6
CC1(C)N=C(N)N=C(N)N1c1c(Cl)cccc1Cl,0.44
c1ccc(CN2CCC(c3cccs3)=N2)cc1,0.55
CCOC(=O)c1[nH]c2ccc(F)cc2c1NC(C)=O,2.4
COc1ccc(-c2cn3cccc(C)c3n2)cc1,0.29
COCc1cc(=O)[nH]c(SCC(=O)C(C)(C)C)n1,0
CC(=O)c1ccc(SC(C)C)c([N+](=O)[O-])c1,-2.3
O=c1c(Cc2ccccc2)c(O)c2cccc3c2n1CCC3,-1
COc1ccc(C2CC(=O)Nc3nc(N)[nH]c(=O)c32)c(OC)c1 (centres undefined),-0.94
CCCCCCOc1ccc(OC(=O)c2ccncc2)cc1,8.9*
CCc1ccc(CN2CCC(N3CCN(CCO)CC3)CC2)cc1,0.59
COc1ccc(CCNC(=O)c2nc3ccccc3c(=O)n2NC(=O)Nc2c(Cl)cccc2Cl)cc1OC,0.02
O=C(CSc1nc2ccccc2s1)Nc1nccs1,0.82
CS(=O)(=NS(=O)(=O)c1ccc(S(=O)(=O)c2ccc(C(F)(F)F)cn2)s1)c1ccc(Cl)cc1 (centres undefined),0.87
CC1=CC(C)(C)Nc2ccc(OC(=O)c3cccc(Br)c3)cc21,3.1*
CCSc1nc2c(c(=O)[nH]1)C1(CCCC1)Cc1ccccc1-2,0.22
O=C(COC(=O)c1cc2ccccc2cc1OC(=O)c1ccc(Cl)cc1)c1ccccc1,-0.71
CC1CN(S(=O)(=O)c2cccc(-c3cn4ccccc4n3)c2)CC(C)O1 (centres undefined),-0.73
CCOc1ccc(C2c3c(oc4ccccc4c3=O)C(=O)N2c2nc(C)c(C)s2)cc1 (centres undefined),0.15
SMILES,Dicer processing
CC(C)C(=O)N(c1ccc2oc(=O)sc2c1)S(=O)(=O)c1cccs1,0.37
O=C1SCCC1NS(=O)(=O)c1ccccc1 (centres undefined),0.5
N#Cc1cnc(SCC(=O)NC(=O)Nc2ccccc2)nc1N,-0.34
CCOC(=O)c1c(O)c2ccccc2[nH]c1=O,0.85
COCCOC(=O)C1=C(C)NC2=C(C(=O)CC(c3cccs3)C2)C1c1cccs1 (centres undefined),0.82
Cc1cc(C)cc(OC(=O)c2ccc(Cl)c(Cl)c2)c1,1.5
Cn1c(CSCc2nc(-c3ccc(Cl)cc3)cs2)nnc1SCC(=O)Nc1ccc(Cl)cc1,-0.37
